Test results reported in PubChem BioAssay AID1159580 (chemical genetic matrix, 2015).
Hit rate of the full screen: of about 5,500 compounds, about 2,000 (36%) were called active. Another 18% or so got no clear call; they are omitted. Cut-off read from the data, not from the text of the source: active = normalized growth mostly below about 0.91 (no sharp cut-off); inconclusive = no clear call, values can overlap the other calls; inactive = mostly above about 0.92. Some of the results follow.

Experiment: chemical genetic growth profiling, strain panel (AID 1159580);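 note: tested at 20 µM; growth read once vehicle control cultures reached saturation at 30 °C; 1 = growth at the plate median or of vehicle wells; lower values mean less growth of the strain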
Conditions: S. cerevisiae deletion strains, growth OD
[1] = locus YAL040C, strain CLN3, stronger effect = lower value
[2] = locus YDR363W, strain ESC2, stronger effect = lower value
[3] = locus YER002W, strain NOP16, stronger effect = lower value
[4] = locus YGR078C, strain PAC10, stronger effect = lower value
[5] = locus YMR263W, strain SAP30, stronger effect = lower value
[6] = locus YMR307W, strain GAS1, stronger effect = lower value
[7] = locus YNL153C, strain GIM3, stronger effect = lower value
[8] = locus YNL175C, strain NOP13, stronger effect = lower value
[9] = locus YNL197C, strain WHI3, stronger effect = lower value
[10] = locus YNL224C, strain SQS1, stronger effect = lower value
[11] = locus YOR083W, strain WHI5 (second series), stronger effect = lower value
[12] = locus YPL241C, strain CIN2, stronger effect = lower value

Measured: normalized growth

Cc1nc2c(OCc3ccccc3)cccn2c1CC#N
inactive: [1] 0.99 | locus YCL061C, strain MRC1 (second series), stronger effect = lower value 0.996 | [2] 0.987 | [3] 0.991 | [4] 0.996 | [5] 1 | [6] 0.974 | [7] 0.994 | [8] 0.991 | [9] 1 | [10] 0.995 | locus YNL322C, strain KRE1, stronger effect = lower value 1.01 | [11] 0.97 | [12] 1

CC(C)(C)c1cc2nc(C(F)(F)F)cc(NNC(=O)c3ccc(Cl)cc3)n2n1
inactive: locus YAR019C, strain CDC15, stronger effect = lower value 0.978 | locus YBL105C, strain PKC1, stronger effect = lower value 0.994 | locus YBR135W, strain CKS1, stronger effect = lower value 0.977 | locus YBR136W, strain MEC1, stronger effect = lower value 0.989 | locus YBR160W, strain CDC28, stronger effect = lower value 0.978 | locus YDL017W, strain CDC7, stronger effect = lower value 0.996 | locus YDL028C, strain MPS1, stronger effect = lower value 0.984 | locus YDL101C, strain DUN1, stronger effect = lower value 0.991 | locus YDL108W, strain KIN28, stronger effect = lower value 0.981 | locus YDL132W, strain cdc53, stronger effect = lower value 0.974 | locus YDL214C, strain PRR2, stronger effect = lower value 1.01 | locus YDR052C, strain DBF4, stronger effect = lower value 0.989 | locus YDR054C, strain cdc34, stronger effect = lower value 0.978 | locus YDR226W, strain ADK1, stronger effect = lower value 0.982 | locus YDR477W, strain SNF1, stronger effect = lower value 1.03 | locus YER123W, strain YCK3, stronger effect = lower value 0.999 | locus YER133W, strain GLC7, stronger effect = lower value 1.03 | locus YFL009W, strain cdc4, stronger effect = lower value 0.981 | locus YFL029C, strain CAK1, stronger effect = lower value 0.981 | locus YFR003C, strain YPI1, stronger effect = lower value 0.992 | locus YFR019W, strain FAB1, stronger effect = lower value 0.966 | locus YFR028C, strain CDC14, stronger effect = lower value 0.979 | locus YGR040W, strain KSS1, stronger effect = lower value 1.01 | locus YGR052W, strain FMP48, stronger effect = lower value 1.12 | locus YGR092W, strain DBF2, stronger effect = lower value 0.952 | locus YHR030C, strain SLT2, stronger effect = lower value 1.04 | locus YHR079C, strain IRE1, stronger effect = lower value 0.989 | locus YHR082C, strain KSP1, stronger effect = lower value 1.06 | locus YHR205W, strain SCH9, stronger effect = lower value 0.99 | locus YIL147C, strain SLN1, stronger effect = lower value 0.983 | locus YJL095W, strain BCK1, stronger effect = lower value 0.991 | locus YJL128C, strain PBS2, stronger effect = lower value 0.961 | locus YJL157C, strain FAR1, stronger effect = lower value 1.02 | locus YJR016C, strain ILV3, stronger effect = lower value 0.977 | locus YJR066W, strain TOR1 (second series), stronger effect = lower value 0.991 | locus YJR066W, strain TOR1, stronger effect = lower value 1.05 | locus YKL048C, strain ELM1, stronger effect = lower value 0.986 | locus YKL067W, strain YNK1, stronger effect = lower value 1 | locus YKL101W, strain HSL1, stronger effect = lower value 1.01 | locus YKL193C, strain SDS22, stronger effect = lower value 0.977 | locus YKL203C, strain TOR2, stronger effect = lower value 1.07 | locus YLR113W, strain HOG1, stronger effect = lower value 0.983 | locus YLR133W, strain CKI1, stronger effect = lower value 0.995 | locus YLR403W, strain SFP1, stronger effect = lower value 0.991 | locus YML070W, strain DAK1, stronger effect = lower value 1 | locus YMR001C, strain CDC5, stronger effect = lower value 0.994 | locus YMR205C, strain PFK2 (second series), stronger effect = lower value 1 | locus YMR277W, strain FCP1, stronger effect = lower value 0.973 | locus YNL006W, strain LST8, stronger effect = lower value 0.988 | locus YNL020C, strain ARK1, stronger effect = lower value 1.01 | locus YNL161W, strain CBK1, stronger effect = lower value 0.991 | locus YNL183C, strain NPR1, stronger effect = lower value 0.988 | locus YNL207W, strain RIO2, stronger effect = lower value 0.981 | locus YNL222W, strain SSU72, stronger effect = lower value 0.975 | locus YNL307C, strain MCK1 (second series), stronger effect = lower value 1 | locus YOL078W, strain AVO1, stronger effect = lower value 0.98 | locus YOL136C, strain PFK27, stronger effect = lower value 1.01 | locus YOR061W, strain CKA2, stronger effect = lower value 0.995 | locus YOR119C, strain RIO1, stronger effect = lower value 1.11 | locus YOR231W, strain MKK1, stronger effect = lower value 0.988 | locus YOR329C, strain SCD5, stronger effect = lower value 0.997 | locus YPL031C, strain PHO85, stronger effect = lower value 1.03 | locus YPL153C, strain RAD53, stronger effect = lower value 1.03 | locus YPL204W, strain HRR25, stronger effect = lower value 1.05 | locus YPL209C, strain IPL1, stronger effect = lower value 0.988 | locus YPL256C, strain CLN2, stronger effect = lower value 0.994 | locus YPR025C, strain CCL1, stronger effect = lower value 0.988 | locus YPR106W, strain ISR1, stronger effect = lower value 0.988 | locus YPR111W, strain DBF20, stronger effect = lower value 0.976 | strain NNK1, stronger effect = lower value 0.983 | strain TSCII, stronger effect = lower value 0.984

Cc1cc(NC(=O)Nc2ccc3c(ccn3C)c2)sn1
inactive: [1] 0.993 | [2] 1.02 | [3] 0.992 | [4] 0.999 | locus YGR229C, strain SMI1, stronger effect = lower value 1 | locus YJR075W, strain HOC1, stronger effect = lower value 1 | [5] 0.968 | [6] 0.996 | [7] 1.04 | [8] 1.02 | [9] 0.983 | [10] 0.996 | [11] 1.01 | [12] 0.992
